In PubChem BioAssay (NCATS):
Inconclusive results are not listed. Where a call stands in place of a potency, no number is given. Calls of active or inactive are those of the source. The call rests on the fitted dose curve; in most records, active means well fitted inhibition curve with a large enough effect; inconclusive means small, poorly fitted or top-dose-only effect; inactive means flat fitted curve, though single readings scatter.
Potency means the concentration at half of the fitted maximal effect.

These molecules were tested on WaGa (assay: qHTS assay to identify novel small-molecules to repurpose for Merkel cell carcinoma treatment (AID 1296009; further: nearly all actives have a fitted effect of over 60% in size)). Conditions: MCC and control cell lines, CellTiter-Glo viability, 72 h; series mostly up to 46 µM.
Outline: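 After compound transfer in DMSO, plates were kept 72 hr at 37 degree celsius. Luminescent ATP signal from CellTiter-Glo served as viability measure, normalized against DMSO and no-cell controls.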
In the case of `C[C@H](Cn1cnc2c(N)ncnc21)OCP(=O)(O)O`, the Potency is reported as “inactive”.
`N[C@@H](Cc1cc(I)c(Oc2cc(I)c(O)c(I)c2)c(I)c1)C(=O)O` was tested, and the Potency was “inactive”.
`COc1ccccc1N1CCN(CCN(C(=O)C2CCCCC2)c2ccccn2)CC1` was tested, and the Potency was “inactive”.
In the case of `CNC[C@H](O)c1ccc(O)c(O)c1`, the Potency is reported as “inactive”.
In the case of `Nc1ncn([C@H]2C[C@H](O)[C@@H](CO)O2)c(=O)n1`, the Potency is reported as “inactive”.
`Cc1cc(=O)oc2cc(O)ccc12` was tested, and the Potency was “inactive”.
In the case of `O=C(NOCC1CC1)c1ccc(F)c(F)c1Nc1ccc(I)cc1Cl`, the Potency is reported as 15 µM (active).
For `Nc1ccc(S(N)(=O)=O)cc1`, the Potency was “inactive”.
In the case of `C[C@@H](N)C1CCC(C(=O)Nc2ccncc2)CC1` (stereo not given in full), the Potency is reported as “inactive”.
In the case of `COc1cc(OC)c(C(=O)CCCN2CCCC2)c(OC)c1`, the Potency is reported as “inactive”.
With `Cc1nc(Nc2ncc(C(=O)Nc3c(C)cccc3Cl)s2)cc(N2CCN(CCO)CC2)n1` the Potency was “inactive”.
With `CN1CCC(=C2c3ccccc3CCc3sccc32)CC1` the Potency was “inactive”.
With `CCN(CC)CCOc1ccc(Cc2ccccc2)cc1` the Potency was “inactive”.
For `CCOC(=O)c1c(C)n(C)c2ccc(O)cc12`, the Potency was “inactive”.
With `Cc1cc(=O)c2c(O)c3c(O)cc(=O)c4c3c3c(cc(O)c1c23)C(C)(C)C=4O` the Potency was “inactive”.
With `Nc1ccn([C@@H]2O[C@H](CO)[C@@H](O)C2O)c(=O)n1` (stereo not given in full) the Potency was “inactive”.
In the case of `O=C(O)c1cccnc1Nc1cccc(C(F)(F)F)c1`, the Potency is reported as “inactive”.
In the case of `CCC(C)(Oc1ccc(C2(c3ccc(OC(C)(CC)C(=O)O)cc3)CCCCC2)cc1)C(=O)O` (stereo not given), the Potency is reported as “inactive”.
For `CC1Cc2ccccc2N1NC(=O)c1ccc(Cl)c(S(N)(=O)=O)c1` (stereo not given), the Potency was “inactive”.
With `CCOc1cc(CC(=O)N[C@@H](CC(C)C)c2ccccc2N2CCCCC2)ccc1C(=O)O` the Potency was “inactive”.
